Structures can show the parent of a compound that is named as a salt.
Key:
Experiment in all cases: lowest phenotypically active concentration; higher = less potent
Settings in all cases: treatment time: 24 h
A549-TP53BP1-CLTA = test system: A549-TP53BP1-CLTA
Method in brief: (§1)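 The reporter lines, fifteen in total and built by gene editing in A549, HepG2 and WPMY1 cells, used BFP for segmentation alongside GFP and RFP/FusionRed markers. Each was treated at 0.3, 1, 3 or 9 µM for 24 h in four wells and then imaged live, with live-cell features normalised to solvent control wells. Deviation meant ≥3 of 4 wells beyond the 95th percentile of control Euclidean distances; reproducibility meant a median replicate Pearson correlation above the 95th percentile of non-replicates. Only conditions meeting both were scored as phenotypically active.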

HepG2-ACTB-RAB5A = test system: HepG2-ACTB-RAB5A
Method in brief: as §1

HepG2-CANX-COX4 = test system: HepG2-CANX-COX4
Method in brief: as §1

HepG2-GM130-SQSTM1 = test system: HepG2-GM130-SQSTM1
Method in brief: as §1

HepG2-TP53BP1-CLTA = test system: HepG2-TP53BP1-CLTA
Method in brief: as §1

WPMY1-ACTB-RAB5A = test system: WPMY1-ACTB-RAB5A
Method in brief: as §1

WPMY1-CANX-COX4 = test system: WPMY1-CANX-COX4
Method in brief: as §1

WPMY1-TP53BP1-CLTA = test system: WPMY1-TP53BP1-CLTA
Method in brief: as §1

WPMY1-TUBA1B-RELA = test system: WPMY1-TUBA1B-RELA
Method in brief: as §1

WPMY1-GM130-SQSTM1 = test system: WPMY1-GM130-SQSTM1
Method in brief: as §1

Measured: lowest phenotypically active concentration

O=C(O)[C@]1(Cc2cccc(Nc3nccs3)n2)CC[C@@H](Oc2cccc(Cl)c2F)CC1
1 µM: A549-TP53BP1-CLTA | HepG2-CANX-COX4 | WPMY1-CANX-COX4
not listed: WPMY1-GM130-SQSTM1
≤ 0.3 µM: all other assays above

CNc1nc(-c2ccc3c(N)n[nH]c3c2)cc(N2C[C@@H](C(=O)NC3CCCCC3)CC[C@H]2C)n1
≤ 0.3 µM: WPMY1-GM130-SQSTM1 | WPMY1-TP53BP1-CLTA
1 µM: WPMY1-ACTB-RAB5A | WPMY1-CANX-COX4 | WPMY1-TUBA1B-RELA
not listed: HepG2-ACTB-RAB5A
3 µM: all other assays above

CCCCCCCCCCNCCSSCc1ccc(Cl)cc1
3 µM: HepG2-ACTB-RAB5A | WPMY1-CANX-COX4
1 µM: HepG2-CANX-COX4
not listed: WPMY1-ACTB-RAB5A | WPMY1-TUBA1B-RELA
9 µM: all other assays above

Nc1ncnc(Nc2ccc(OCc3ccccc3)c(Cl)c2)c1/C=N/OCCN1CCOCC1
9 µM: HepG2-ACTB-RAB5A | HepG2-GM130-SQSTM1 | HepG2-TP53BP1-CLTA
1 µM: A549-TP53BP1-CLTA

CN(C)CCCN1c2ccccc2Sc2ccc(Cl)cc21 [chlorpromazine]
not listed: HepG2-ACTB-RAB5A | WPMY1-GM130-SQSTM1
9 µM: all other assays above

CN1CCN([C@H]2CC[C@H](n3cc(-c4ccc(Oc5ccccc5)cc4)c4c(N)ncnc43)CC2)CC1
1 µM: HepG2-CANX-COX4 | HepG2-TP53BP1-CLTA | WPMY1-TP53BP1-CLTA
not listed: WPMY1-CANX-COX4
≤ 0.3 µM: all other assays above

COc1ccc(N(C)c2nc(C)nc3ccccc23)cc1 [MPC 6827 hydrochloride]
1 µM: A549-TP53BP1-CLTA
≤ 0.3 µM: all other assays above

COc1cc2c(N3CCN(C(=O)Nc4ccc(OC(C)C)cc4)CC3)ncnc2cc1OCCCN1CCCCC1 [tandutinib]
not listed: WPMY1-TP53BP1-CLTA
9 µM: all other assays above

CC(C)(C)c1cc(NC(=O)Nc2ccc(-c3cn4c(n3)sc3cc(OCCN5CCOCC5)ccc34)cc2)no1 [quizartinib]
3 µM: A549-TP53BP1-CLTA | HepG2-GM130-SQSTM1 | WPMY1-ACTB-RAB5A | WPMY1-TUBA1B-RELA
9 µM: HepG2-ACTB-RAB5A | WPMY1-GM130-SQSTM1 | WPMY1-TP53BP1-CLTA
1 µM: WPMY1-CANX-COX4

COC(=O)Nc1nc2ccc(C(=O)c3cccs3)cc2[nH]1 [Nocodazole]
≤ 0.3 µM: all assays above

N=C(N)c1ccc(OCCCCCOc2ccc(C(=N)N)cc2)cc1 [pentamidine]
3 µM: A549-TP53BP1-CLTA
9 µM: HepG2-ACTB-RAB5A | HepG2-CANX-COX4 | HepG2-TP53BP1-CLTA | WPMY1-GM130-SQSTM1

N#CC[C@@H](C1CCCC1)n1cc(-c2ncnc3[nH]ccc23)cn1 [ruxolitinib-(S)]
3 µM: WPMY1-TUBA1B-RELA
not listed: HepG2-ACTB-RAB5A | WPMY1-TP53BP1-CLTA | WPMY1-GM130-SQSTM1
9 µM: all other assays above

Cc1ccc(Nc2nccc(N(C)c3ccc4c(C)n(C)nc4c3)n2)cc1S(N)(=O)=O [pazopanib]
1 µM: A549-TP53BP1-CLTA
3 µM: HepG2-CANX-COX4 | HepG2-GM130-SQSTM1 | WPMY1-CANX-COX4 | WPMY1-TUBA1B-RELA
9 µM: HepG2-TP53BP1-CLTA | WPMY1-ACTB-RAB5A

CN1CCN(C(=O)CN[C@H]2C[C@@H]2c2ccc(OCc3ccccc3)cc2)CC1 [RN 1 dihydrochloride]
3 µM: HepG2-GM130-SQSTM1
not listed: HepG2-CANX-COX4
9 µM: all other assays above

O=C(NOC[C@H](O)CO)c1ccc(F)c(F)c1Nc1ccc(I)cc1F
1 µM: WPMY1-ACTB-RAB5A | WPMY1-TP53BP1-CLTA
3 µM: WPMY1-GM130-SQSTM1
not listed: WPMY1-CANX-COX4 | WPMY1-TUBA1B-RELA
≤ 0.3 µM: all other assays above

CC(C)CNc1nc(-c2cccc3ncccc23)cn2c(-c3ccc(C(=O)NC4CC4)cc3)cnc12
not listed: WPMY1-CANX-COX4 | WPMY1-TUBA1B-RELA
1 µM: all other assays above

CNC(=O)c1cc(Oc2ccc(NC(=O)Nc3ccc(Cl)c(C(F)(F)F)c3)cc2)ccn1 [sorafenib]
3 µM: HepG2-CANX-COX4 | HepG2-GM130-SQSTM1 | WPMY1-CANX-COX4
≤ 0.3 µM: A549-TP53BP1-CLTA | WPMY1-ACTB-RAB5A
9 µM: HepG2-ACTB-RAB5A | HepG2-TP53BP1-CLTA | WPMY1-TUBA1B-RELA
1 µM: WPMY1-GM130-SQSTM1

CCN(CCO)CCCOc1ccc2c(Nc3cc(CC(=O)Nc4cccc(F)c4)n[nH]3)ncnc2c1 [barasertib-HQPA]
≤ 0.3 µM: all assays above

CCN(CC)CCNc1ccc(CO)c2sc3ccccc3c(=O)c12 [hycanthone]
3 µM: WPMY1-GM130-SQSTM1
not listed: HepG2-CANX-COX4
9 µM: all other assays above

CC[C@H](CO)Nc1nc(NCc2ccccc2)c2ncn(C(C)C)c2n1 [Roscovitine]
3 µM: HepG2-CANX-COX4 | HepG2-TP53BP1-CLTA
not listed: WPMY1-GM130-SQSTM1
9 µM: all other assays above

S=C(S)N1CCCC1 [Pyrrolidinedithiocarbamate ammonium]
3 µM: HepG2-CANX-COX4 | HepG2-TP53BP1-CLTA
9 µM: A549-TP53BP1-CLTA | HepG2-ACTB-RAB5A | HepG2-GM130-SQSTM1 | WPMY1-GM130-SQSTM1

O=C(Nc1cccnc1)N1CCC(Cc2cccc(Oc3ccc(C(F)(F)F)cn3)c2)CC1
9 µM: A549-TP53BP1-CLTA | HepG2-ACTB-RAB5A | HepG2-TP53BP1-CLTA | WPMY1-GM130-SQSTM1

CN1CCCC(n2nc(Cc3ccc(Cl)cc3)c3ccccc3c2=O)CC1 (stereo unspecified) [azelastine]
not listed: HepG2-CANX-COX4
9 µM: all other assays above

CCc1cc(-c2n[nH]c(C)c2-c2ccc3c(c2)OCCO3)c(O)cc1O
3 µM: all assays above

CC(C)(C)c1nc(-c2cccc(NS(=O)(=O)c3c(F)cccc3F)c2F)c(-c2ccnc(N)n2)s1 [dabrafenib]
3 µM: HepG2-ACTB-RAB5A
≤ 0.3 µM: A549-TP53BP1-CLTA | HepG2-CANX-COX4 | HepG2-GM130-SQSTM1 | HepG2-TP53BP1-CLTA
1 µM: WPMY1-ACTB-RAB5A | WPMY1-CANX-COX4 | WPMY1-TUBA1B-RELA

O=C(Nc1c[nH]nc1-c1nc2cc(CN3CCOCC3)ccc2[nH]1)NC1CC1
≤ 0.3 µM: all assays above

O=C1N=C(NCc2cccs2)S/C1=C\c1ccc2ncccc2c1
1 µM: WPMY1-GM130-SQSTM1
9 µM: HepG2-GM130-SQSTM1
not listed: HepG2-ACTB-RAB5A
3 µM: all other assays above

CCCCNNC(=O)c1ccc(Br)cc1
3 µM: A549-TP53BP1-CLTA | WPMY1-GM130-SQSTM1
9 µM: WPMY1-CANX-COX4 | WPMY1-TP53BP1-CLTA | WPMY1-TUBA1B-RELA
not listed: WPMY1-ACTB-RAB5A
1 µM: all other assays above

O=C1c2ccccc2-c2nc3nonc3nc21
≤ 0.3 µM: HepG2-CANX-COX4
9 µM: WPMY1-CANX-COX4
not listed: WPMY1-TP53BP1-CLTA | WPMY1-GM130-SQSTM1
3 µM: all other assays above

COc1cc2ncnc(Nc3cccc(Br)c3)c2cc1OC
≤ 0.3 µM: A549-TP53BP1-CLTA
3 µM: WPMY1-TP53BP1-CLTA
9 µM: HepG2-GM130-SQSTM1 | HepG2-TP53BP1-CLTA | WPMY1-CANX-COX4 | WPMY1-GM130-SQSTM1

Cc1cc2c(F)c(Oc3ncnn4cc(OC[C@@H](C)OC(=O)[C@H](C)N)c(C)c34)ccc2[nH]1 [brivanib-alaninate]
9 µM: A549-TP53BP1-CLTA | HepG2-ACTB-RAB5A | HepG2-GM130-SQSTM1
3 µM: all other assays above

CN(C)c1ccc(/C=C2\C(=O)Nc3ccccc32)cc1
9 µM: HepG2-GM130-SQSTM1 | HepG2-TP53BP1-CLTA | WPMY1-ACTB-RAB5A | WPMY1-TP53BP1-CLTA
3 µM: A549-TP53BP1-CLTA | WPMY1-CANX-COX4 | WPMY1-GM130-SQSTM1

c1cc(-c2cc(C3CCNCC3)[nH]n2)ccn1
9 µM: HepG2-CANX-COX4 | WPMY1-ACTB-RAB5A | WPMY1-CANX-COX4

O=C(Nc1ccccc1)c1cc([N+](=O)[O-])ccc1Cl
9 µM: HepG2-ACTB-RAB5A | WPMY1-CANX-COX4

Nc1ncnc2[nH]nc(Nc3ccc(F)cc3)c12
3 µM: WPMY1-GM130-SQSTM1
not listed: A549-TP53BP1-CLTA | HepG2-CANX-COX4
9 µM: all other assays above

COc1ccc(-c2cc(=O)c3c(O)cc(O)cc3o2)cc1O [Diosmetin]
9 µM: WPMY1-CANX-COX4 | WPMY1-TP53BP1-CLTA | WPMY1-TUBA1B-RELA

CN(C)CC(=O)Nc1ccc2[nH]c(=O)c3ccccc3c2c1 [PJ 34 hydrochloride]
3 µM: WPMY1-CANX-COX4
not listed: A549-TP53BP1-CLTA | WPMY1-TP53BP1-CLTA
9 µM: all other assays above

O=c1cc(-c2ccccc2)oc2c(O)c(O)ccc12 [7,8-Dihydroxyflavone]
not listed: A549-TP53BP1-CLTA | HepG2-TP53BP1-CLTA | WPMY1-TP53BP1-CLTA
9 µM: all other assays above

CCc1cncnc1N1CCN(Cc2nc3cc(C(F)(F)F)ccc3[nH]2)CC1
9 µM: HepG2-ACTB-RAB5A | HepG2-CANX-COX4 | HepG2-GM130-SQSTM1 | HepG2-TP53BP1-CLTA | WPMY1-TUBA1B-RELA

CC(C)c1cnn2c(NCc3ccccc3)cc(NCCCCCCN)nc12 [BS 181 dihydrochloride]
9 µM: A549-TP53BP1-CLTA | WPMY1-CANX-COX4 | WPMY1-TP53BP1-CLTA | WPMY1-TUBA1B-RELA

Cc1cc(F)c(Nc2ncnc3cc(OCc4ccccc4)ccc23)cc1O
3 µM: WPMY1-CANX-COX4
9 µM: WPMY1-TUBA1B-RELA

CN1CCc2cccc3c2[C@H]1Cc1ccc(O)c(O)c1-3 [r(-)-apomorphine]
≤ 0.3 µM: WPMY1-GM130-SQSTM1
9 µM: A549-TP53BP1-CLTA | WPMY1-ACTB-RAB5A | WPMY1-CANX-COX4 | WPMY1-TUBA1B-RELA

C=C1C(=O)O[C@@H]2C=C(C)CCC=C(C)CC[C@@H]12 [Costunolide]
3 µM: HepG2-GM130-SQSTM1
not listed: A549-TP53BP1-CLTA | WPMY1-CANX-COX4
9 µM: all other assays above

From the supplement of paper PMC7411054
